# Data published in PubChem BioAssay AID1508600 (Functional Genomics Laboratory (NCATS/FGL), 2020).
# Among all 53,000 sequences or so, about 3,700 (7%) were called active. The full list was thinned out, with actives kept by preference. Values without a mark were called inactive.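 Rule for the calls: active = gene knockdowns whose robust z-score for IL-1 alpha signal is at least 2 or at most -2, so actives lie on both sides; inactive = the rest.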
# Experiment: Components of the Cytosolic LPS Sensing Pathway: Gene Identification via Genome-wide siRNA Screen;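 note: robust z of the log signal after scaling to non-targeting control siRNA wells of the plate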
# Settings: RAW264.7 macrophages, IL-1a HTRF, actives lie on both sides, screened at 100 nM (by protocol), cells primed 5 h with Pam3CSK4 first
# Summary of the method: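 Using IL-1a HTRF as read-out, the screen measured release from RAW264.7 cells after 48h siRNA knockdown (100 nM), 5 h Pam3CSK4 priming and 24 h cytosolic LipidA. Values were expressed relative to negative-control wells as robust z-scores.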
row,Sequence,z-score
1,GGACAAGAUUGUAUCUGCATT against Olfr1507,-0.56
2,CCACCGAAAUCCUUAUUUUTT against Ppargc1a,0.522
3,GCUGAAGGGACUCUAACCATT against Ihh,0.715
4,GGCCCACAAGAAGAACAAGTT against Zfp423,1.29
5,GGGUGCCUAGCAGAUGAACTT against Sp110,-0.912
6,CGCUUCAUGACUUCUGAAUTT against Ppp1r32,0.0722
7,GGCAUUGAACAAGAAAGAATT against Mef2c,-0.94
8,GGCAUUCUGUGAGACACAATT against Exosc10,0.389
9,GGCACUGAUAAGAAGUACCTT against Dnah1,0.772
10,GCAAAACUUGACUACCGCCTT against Bzw1,2.08 (active)
11,GGUGGAUGAUAAUGUUCUUTT against Gcnt3,0.911
12,GCCCUUGAAGAUUUGAGGUTT against Cops8,0.00555
13,GCCAUCUCUAUGUUGUUGATT against Smtnl2,-0.108
14,GGGCCAUACCAUUUGGGUGTT against Wdr38,0.142
15,GGAGUCAACUUGUGAGGGUTT against Lrp8,-0.48
16,GGUACAACAGACUAUGCAATT against Snai1,0.886
17,GGACAAAAUUAGACCUUUGTT against Arf2,0.47
18,GGAUUUAGCUAAGAGAGGGTT against Zmat3,-0.125
19,GGGCGAAAACCAUUCAAAUTT against Zfp112,3.38 (active)
20,CCAUCCGUAACAUCGACUGTT against Mboat7,-0.293
21,GCCAAUUGGACCUUAGAAATT against Nup107,-2.58 (active)
22,GGACUUGGAGUUUCGUAAATT against Lmnb1,2.92 (active)
23,GGAAUUUUCAAGGAACAAUTT against Il1rapl2,-1.8

row,Sequence,z-score
1,CGUAACUGAGUCAAUUAGUTT against Intu,0.128
2,GGUAGGUCGUCGAGAAUACTT against Prss44,0.17
3,CCAUUGUACAGAAAAACACTT against Abhd18,0.41
4,GCAAAUUUUAUCAACCGCATT against Mical3,-0.0618
5,GCUCAACAAAGCCUGUUCGTT against Zp3,2.35 (active)
6,GCCAGACUGGAGGUAAAAUTT against Serpinb10,-2.24 (active)
7,UCCAAGCUGUUGUUUAUACTT against Acsl1,-0.0655
8,GGCCUUGAUGGUGAAGAUGTT against Vstm4,-1.79
9,UUUAAGGAUCUCGUGCGAATT against Olfr809,-0.12
10,GGAGAAAGUCAUCUUUGAUTT against Cdk5rap2,-0.41
11,CCGGUAUUACAACAAGUACTT against Atp5j2,1.01
12,GGAGUUUGUAACCCUCCUGTT against Cabp7,1.07
13,GGAGAAACCAGCUAAAGGATT against Car9,-0.235
14,GGAGGAUGAGAAAGAAGAGTT against Gja8,-0.176
15,GCUGAUGUGAAUGGCUCACTT against Gmeb2,-1.02
16,CCUACUAUACAAUUCUGCUTT against Clns1a,0.556
17,GGAAGAGAGAGACAAGGAUTT against Dap,1.38
18,GGCAUUUCAUAGAGAGAAUTT against LTO1,-2.21 (active)
19,GGAGGAAAUGAUCACAGCUTT against Ccl20,-2.31 (active)
20,GCACCAAUUCCCUAACUGGTT against Fam102a,0.244
21,CCUCCUUUUUUCUCUGUCUTT against Ugt1a9,-2.79 (active)
22,GGGCAAGUAUGGGCAGUUCTT against Ppp1ca,0.0965
23,GGUACUCGAAUCUGACCUCTT against Nqo1,2.04 (active)

row,Sequence,z-score
1,CGAUACCCAACUGUUGAAATT against Ap5m1,1.12
2,GGAGUUCAGCAACCUGUUGTT against Tmem97,-2.08 (active)
3,GGGUGGACUGAAUGCUGAUTT against Qtrt1,0.665
4,GGGAACCAUCAAUAGGCACTT against Apol7a,0.923
5,GGAGUCCGCUCAGAAUUUGTT against Lhpp,-0.194
6,GGUAGGACUAACAAUAAAATT against Gpr4,-0.0158
7,GGUCAUUAUUGUCAUCUACTT against Tmem9,-0.323
8,GGAAAACCAAGACCACAAATT against Hmgn5,1.39
9,GCUGCACCAUCAAUUCCCATT against Vpreb3,-1.63
10,GCCAUAUAUCUGCUAUCAUTT against Clvs2,2.34 (active)
11,GGACCUGUAUUCACACCUUTT against Wdr61,0.0931
12,GGUGAUUGACAGAUUCUGATT against Nr4a1,-0.613
13,CCAUGUACCAGAUUAAGUATT against Krt8,1.16
14,CCUAGAGAUUGGUAUGUACTT against Tmem132e,-2.1 (active)
15,GGAUACAGCAGUACAAAUGTT against Ces2c,-0.135
16,GGAGCUAGCCAACUUCGAUTT against Lsr,-0.182
17,GCUAACUUGCUCAUGCAAATT against Txlnb,-0.00758
18,CCUCAUUCAGGGAGUUCCATT against 2200002J24Rik,-1.52
19,GGCAAAGUACUACGUGCAGTT against Sh3bp5,-0.225
20,GGGCAUAGACAGUACCAGUTT against Clec2m,-2.04 (active)
21,GCCUUCAUGGGAUUUGUCUTT against Opn1sw,-0.498
22,CCUUACCAGGAAACAUAUUTT against Dennd10,-1.33
23,GGAGAAAGUGUCCUCUGUGTT against Olfr924,-2.41 (active)
